# CYP2C9 activ: human CYP2C9 activators, primary screen, biochemical, luminescence; Cytochrome P450 2C9 (Homo sapiens), P11712; recombinant CYP2C9, luciferin-H conversion; stronger effect = higher value; factor 1 = untreated enzyme, 0 = blocked; activation factor at 5 µM; 96,000 compounds, 1.4% hits; AID 1024, 2008;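 active means activation factor of 2 or more for CYP2C9 at a 5 µM dose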;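 further: 0 = sulfaphenazole-blocked wells and 1 = vehicle-only wells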
# PostGolgi yeast: phenotypic screen on post-Golgi transport, primary screen; post-Golgi transport phenotypic cell assay; inhibition, % at 10 µM; 98,000 compounds, 0.9% hits; AID 739, 2007;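 further: yeast cells grown in 1536-well plates; yeast grown about 18 h at 30C before absorbance read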
# PostGolgi ctrl: growth inhibition of yeast control strain, primary screen, counter-screen for post-Golgi transport modulator project. efflux-deficient yeast background strain, growth absorbance A615, 16 h. inhibition, % at 10 µM. 98,000 compounds, 5% hits
# CYP2C9 inhib: blockers of cytochrome P450 2C9 activity – biochemical, luminescence, ADME assay, primary screen | P11712 | CYP2C9 Supersomes, luciferin-H conversion | inhibition, % at 5 µM | 96,000 compounds, 20% hits | AID 777, 2007;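 active means blocking of liver enzyme CYP2C9 beyond about 50% at 5 µM, limit read from the data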
# CYP2C19 act: human CYP2C19 activators, primary screen, biochemical, luminescence; Cytochrome P450 2C19 (Homo sapiens), P33261; activation factor at 5 µM; recombinant CYP2C19, luciferin-H EGE luminescence; stronger effect = higher value; 0 = fully inhibited enzyme, 1 = untreated enzyme; 96,000 tested, under 10 active; AID 1025, 2008;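 active means activation factor of at least 2 at 5 µM in the primary screen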;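 further: 0 = wells with 2.5 mM tranylcypromine and 1 = vehicle-only wells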
# Target sequence (P33261 whole entry, looked up): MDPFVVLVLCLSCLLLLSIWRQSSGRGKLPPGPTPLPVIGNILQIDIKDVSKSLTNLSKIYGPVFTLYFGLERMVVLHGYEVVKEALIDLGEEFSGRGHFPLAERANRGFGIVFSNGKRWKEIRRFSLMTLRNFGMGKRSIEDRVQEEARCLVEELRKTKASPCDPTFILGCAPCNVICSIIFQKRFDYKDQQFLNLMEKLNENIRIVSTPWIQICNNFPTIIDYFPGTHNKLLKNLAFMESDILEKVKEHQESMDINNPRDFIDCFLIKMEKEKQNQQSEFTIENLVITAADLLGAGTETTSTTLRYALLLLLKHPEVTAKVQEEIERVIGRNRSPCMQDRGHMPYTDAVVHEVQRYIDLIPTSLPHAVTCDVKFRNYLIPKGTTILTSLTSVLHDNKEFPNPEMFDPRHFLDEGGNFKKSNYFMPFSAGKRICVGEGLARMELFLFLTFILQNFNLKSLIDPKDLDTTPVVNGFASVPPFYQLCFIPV
# CYP2C19 inh: blockers of cytochrome P450 2C19 activity – biochemical, luminescence, ADME assay, primary screen; P33261; 96,000 compounds, 21% hits; CYP2C19 Supersomes, luciferin-H EGE luminescence, 30 min; inhibition, % at 5 µM;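 active means CYP2C19 inhibition above a set limit at 5 µM in the primary screen, cut at about 50% in these data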;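 further: plate controls were negative control wells for no effect and 2.5 mM tranylcypromine positive control for full effect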
# * marks the source's active call; other numbers are inactive results; x = no result shown. Hits are enriched below; roughly 32% of the tested compounds scored in any of these assays. Unless noted, no stated cut-off is given here; in the data, active means inhibition above about 30%; inactive means the rest.
SMILES,CYP2C9 activ,PostGolgi yeast,PostGolgi ctrl,CYP2C9 inhib,CYP2C19 act,CYP2C19 inh
N/C(=N\OC(=O)C1CCCCC1)c1ccccn1,0.8,0.1,1.8,20.5,0.8,17.8
c1ccc(-c2nc3ccccc3nc2N2CCOCC2)cc1,0.8,2.4,18.1,19.9,0.5,52.4*
Cc1ccnc(NC(=O)c2cccc(NC(=O)COc3ccccc3)c2)c1,0.7,-15.2,-5.2,30.3,0.8,21.9
Cc1ccc2[nH]c(=O)c(C3C(C#N)=C(N)Oc4c3ccc3cccnc43)cc2c1 (stereo not given),0.4,8.8,-0.6,62.1*,1.1,-13.8
CCOc1ccc(N2C(=O)CC(n3nc(C)cc3C)C2=O)cc1 (stereo not given),x,10.5,10.5,x,x,x
O=C(NCc1ccco1)C(c1cccs1)N(C(=O)C1COc2ccccc2O1)c1cccc(O)c1 (stereo not given),0.1,-6.9,19.5,93.6*,0,96.8*
O=C(NCc1ccncc1)Nc1ccc(F)cc1,0.2,3.1,-0.5,79.4*,0.1,92.2*
CCCCn1c(SCc2cc(=O)n3ccsc3n2)nc2cc(C(=O)OC)ccc2c1=O,0.9,x,x,12.3,1,-2.8
CCCCS(=O)Cc1ccccc1 (stereo not given),1.4,6.2,1.8,-42.5,1.1,-9.4
CC1CC(C)CN(CCCNC(=O)c2csc3c2CCCC3)C1 (stereo not given),0.9,-10.2,12.0,13.6,0.8,24.4
CCC(CC)C(=O)NCCNC(=O)C(CC)CC,0.9,12.1,-1.3,6.0,0.9,6.1
CCN(CC)C(=O)CSc1nc2c(sc(=S)n2CC)c(=O)n1-c1ccccc1,0.7,1.1,8.0,34.3,0.6,36.4
O=C(Nc1cccc(F)c1)C1CC(=O)N(c2ccc(Cl)cc2)C1 (stereo not given),0.3,-2.7,10.0,70.9*,0.1,87.6*
CCCCNC(=O)CSc1nnc(NC(C)=O)s1,0.9,4.5,9.9,5.4,0.9,12.5
Cc1cc(C(=O)N2CCc3ccccc32)c2ccccc2n1,0.6,3.0,13.6,37.6,0.3,65.4*
CNC(=S)N(Cc1ccc(OC)cc1)C1CC(=O)N(c2ccc(Cl)cc2)C1=O (stereo not given),0.7,15.5,3.0,30.4,0.4,62.8*
C/C(N)=C(/C#N)C(=O)CSc1n[nH]c(-c2ccccc2Br)n1,0.8,6.1,4.9,19.4,0,97.0*
COc1ccc(S(=O)(=O)N(CC(=O)NCc2ccco2)C2CCCCC2)cc1OC,0.6,-9.6,1.4,40.3,0.1,85.7*
CCc1cc(-c2n[nH]c(=S)n2Cc2ccccc2)cs1,0.5,12.6,20.3,46.4,0.5,51.3*
Cn1c(CN2CCCC2)nc2cc(NC(=O)COc3ccc(Cl)cc3)ccc21,0.9,3.3,33.1*,6.1,1,0.2
Cn1c(=O)c2c(nc(CN3CCC(C(N)=O)CC3)n2Cc2ccccc2F)n(C)c1=O,1,-3.5,5.5,4.2,0.9,12.5
CSc1ccccc1NC(=O)c1cc(-c2cccs2)on1,2.7*,12.6,-0.1,-165.1,0.9,7.5
Cc1ccc(S(=O)(=O)N(CC(=O)N2CCCCCC2)c2ccccc2)cc1,0.7,11.6,6.8,31.9,0.9,11.8
CCN1C(=O)C(O)(CC(=O)c2ccc(-n3cccc3)cc2)c2ccccc21 (stereo not given),x,7.0,11.2,x,x,x
O=C1Nc2ccccc2C1(c1ccccc1)c1ccccc1,0.3,1.9,29.3,73.9*,0.3,71.6*
CC1=NNC(=O)C1C(c1ccccc1)C(C#N)C#N (stereo not given),0.8,0.5,2.9,23.8,0.7,25.3
N#Cc1cccc(C(c2nnnn2C2CCCC2)N2CCCCCC2)c1 (stereo not given),0.7,21.0,9.5,34.5,0.7,28.6
O=C(CCN1CCc2ccccc2C1)Nc1ccccc1,0.4,-7.2,3.2,60.5*,0.1,91.4*
COC(=O)c1cc2sccc2n1CC(=O)Nc1ccc(OC)c(OC)c1OC,0.1,-8.6,3.5,87.5*,0.1,90.6*
